Data on 39 compounds can be found in ChEMBL document CHEMBL4296182, “CO-ADD screening of NIH NCI Diversity Set V”.

For part of these data: Entries with a potency or affinity are not part of this list.

The test system of the first assay is Escherichia coli. Put plainly: Antibacterial activity against Escherichia coli ATCC 25922 (CO-ADD:GN_001); MIC in CAMBH media using NBS plates, by Resazurin F(560/590). As to conditions: Concentration 20 uM, ASSAY_TEST Inhibition of Bacterial Growth, detection method Resazurin, Fluorescence (ex560/em590), MEDIA CAMHB, plate type 384well, CORNING #3640, time 18 hr. In kind it is functional. A general note: Alamar Blue is a resazurin reagent that responds to reducing activity.
In general, Inhibition refers to the drop in the measured response relative to a control, in per cent. Consider `Cc1ccc(-c2cssc2=S)cc1`, for which the Inhibition is recorded as -20.59%.
Still for that read-out and setting: with `Cc1ccc(NC(=O)Nc2c(Cl)cccc2Cl)cn1` the figure was -14.35%; with `COc1cc(-c2ccc(Nc3ccccc3C(=O)O)c(OC)c2)ccc1Nc1ccccc1C(=O)O`, 4.59%.
On the same count and under the same terms, with `Cc1ccc(Nc2c(O)ncnc2O)cc1C` the figure was -16.23%; with `O=[N+]([O-])C1C(c2ccccc2)C12c1ccccc1-c1ccccc12` (stereo unspecified), 13.79%; with `COc1cc2c(O)cc(C(=O)O)c(-c3cc(OC)c(OC)c(OC)c3)c2cc1OC`, 8.13%.
`COc1cc(NCc2ccccc2O)c2ncccc2c1`: the Inhibition is listed as 7.11%.
For `Sc1nc2ccccc2n2cccc12`, the Inhibition is on record as 2.01%.
On the same count and under the same terms, with `OCc1ncc(-c2ccccc2)s1` the figure was 3.7%; with `COC1OC(O)C(NC(=O)C(F)(F)F)CC1O` (stereo unspecified), 5.88%.
Same read-out and setting: with `O=C(O)C1CCC(=O)N1C(=O)OCc1ccccc1` (stereo unspecified) the figure was 8.61%; with `COc1ccc2nc3cc(Cl)ccc3c(Nc3cc(C(C)C)c(O)cc3C)c2c1`, 18.01%; with `c1ccc2c(c1)Oc1cccc3cccc-2c13`, 12.26%.
Turning to `CC(=O)Nc1ccc(OC(=O)Oc2ccc(NC(C)=O)cc2)cc1`, the Inhibition worked out at 7.78%.
For `COc1cccc2nc3cc(C)c(C)cc3nc12`, the Inhibition is 12.65%.
The same measure, in the same setting: with `COc1ccc(-c2cc(-c3ccccc3)c(-c3ccccc3)nn2)cc1` the figure was 6.8%; with `CCOC(=O)/C(C#N)=C\c1c[nH]c2ccccc12`, -10.08%.
Same read-out and setting: as for `Cc1nc([N+](=O)[O-])cn1-c1nc2ccccn2c1[N+](=O)[O-]`, the figure is 12.78%; as for `CN1C=C/C(=C/[N+](=O)[O-])N(C)C1=O`, 4.71%; as for `Cc1ccc(S(=O)(=O)Oc2cc(N)c3c(n2)CCC3)cc1`, 7.8%.
The same measure, in the same setting: as for `O=C(Cn1ccc(=O)[nH]c1=O)Nc1nccs1`, the figure is 10.86%.

A further assay concerns Klebsiella pneumoniae. The note with it: Concentration 20 uM; ASSAY_TEST Inhibition of Bacterial Growth; detection method Absorption (OD600); MEDIA CAMHB; plate type 384well; NBS; CORNING #3640; time 18 hr.
`CC(=O)OCc1cc(-c2nc3ccccc3nc2O)nn1-c1ccc(Cl)cc1`: the Inhibition was determined as 4.82%.
For `Cc1n[nH]c2nc(N)nn2c1=O`, the Inhibition is given as -2.02%.
As to `Cc1ccc(/N=N/c2c(O)c3ccccc3[nH]c2=O)c(S(=O)(=O)N(C)C)c1`, the Inhibition worked out at 6.43%.
On the same count and under the same terms, as for `Cc1ccc(/N=N\c2c(O)ccc3[nH]nnc23)cc1`, the figure is 11.98%; as for `O=C(O)c1ccccc1-c1ccccc1C(=O)Nc1ccc2c(c1)nc(O)c1ccccc12`, 7.34%.
In the case of `CC(C)NC(=O)Nc1cccc(Cl)c1`, the Inhibition came out at 8.52%.
With `COC1OCC(O)C(NC(=O)N(C)N=O)C1O` (stereo unspecified), the Inhibition came out at 18.14%.
Still for that read-out and setting: as for `CCOC(CNCc1cc(C)c2[nH]c3ccccc3c2c1C)OCC`, the figure is 8.4%; as for `O=C(c1ccc(O)cc1)c1ccc(C(=O)c2ccc(O)cc2)cc1`, 14.45%.
On the same count and under the same terms, as for `CCN(CC)Cc1cc2[nH]c3c4ccc(Cl)cc4ncc3c2cc1OC`, the figure is 30.45%.
For the compound `OC(COc1cccc2ccccc12)CN1CCN(c2ccccc2Cl)CC1` (stereo unspecified), the Inhibition amounted to 3.22%.
Still for that read-out and setting: as for `CC(=O)OCCN1c2ccccc2Sc2cnccc21`, the figure is 5.46%; as for `Cc1ccc(C2C=CC(C#N)=CN2Cc2ccccc2)cc1` (stereo unspecified), 11.58%.
As for `c1ccc(-c2nc[nH]c2-c2ccccc2)cc1`, the Inhibition worked out at 6.07%.
The same measure, in the same setting: with `COc1cccc2c1C(CO)N1C(C#N)C3CC(C(=O)O)C(C1C2)N3C` (stereo unspecified) the figure was 21.32%.
The same measure, in the same setting: with `CC(=O)Nc1ccc(S(=O)(=O)N/N=c2/sc3ccccc3n2C)cc1N` the figure was 3.38%.
On the same count and under the same terms, with `COc1cc(-c2ccc(NC(=O)NC3CC3)c(OC)c2)ccc1NC(=O)NC1CC1` the figure was 5.08%; with `CCCc1cc(=O)oc2c3c(c4c(c12)OC(C)(C)C=C4)OC(C)[C@H](C)[C@@H]3O` (stereo partly specified), 20.98%; with `Cc1ccc(-c2cssc2=S)cc1`, 2.16%.
As for `Cc1ccc(NC(=O)Nc2c(Cl)cccc2Cl)cn1`, the Inhibition amounted to 6.22%.
As to `COc1cc(-c2ccc(Nc3ccccc3C(=O)O)c(OC)c2)ccc1Nc1ccccc1C(=O)O`, the Inhibition was -0.01%.
With `Cc1ccc(Nc2c(O)ncnc2O)cc1C`, the Inhibition amounted to 1.1%.
Turning to `O=[N+]([O-])C1C(c2ccccc2)C12c1ccccc1-c1ccccc12` (stereo unspecified), the Inhibition is given as -4%.
In the case of `COc1cc2c(O)cc(C(=O)O)c(-c3cc(OC)c(OC)c(OC)c3)c2cc1OC`, the Inhibition is recorded as 8.82%.
The same measure, in the same setting: as for `COc1cc(NCc2ccccc2O)c2ncccc2c1`, the figure is 7.53%; as for `Sc1nc2ccccc2n2cccc12`, 3.32%; as for `OCc1ncc(-c2ccccc2)s1`, 5.05%.
Same read-out and setting: as for `COC1OC(O)C(NC(=O)C(F)(F)F)CC1O` (stereo unspecified), the figure is 16.01%; as for `O=C(O)C1CCC(=O)N1C(=O)OCc1ccccc1` (stereo unspecified), 12.18%.
On to `COc1ccc2nc3cc(Cl)ccc3c(Nc3cc(C(C)C)c(O)cc3C)c2c1`, for which the Inhibition is 9.53%.
